The list is not random: actives were taken first. Their share in the collection is about 1.3%.
SRC1 inh: inhibits human SRC1 coactivator; Q15788; HEK293 GAL4-SRC1 luciferase reporter, luminescence; inhibition, % at 3.6 µM; hit rate 0.12% among 360,000; AID 588354;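 active = inhibition above the campaign mean plus 3 SD, with each screening campaign given its own cutoff, cut at about 60% in these data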;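 also: 0% = DMSO treated cells and 100% = gossypol at 36 µM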
Gli-Sufu block: blocks Gli-Sufu signaling in a luciferase reporter. hit rate 0.74% among 340,000. Sufu-KO-LIGHT fibroblasts, Gli luciferase reporter luminescence. inhibition, % at 5 µM;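 active = inhibition above about 55%, limit read from the data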;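 also: 0% = DMSO-treated cells and 100% = wells with medium but no cells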
NCOA2 inhibitor: inhibits human steroid receptor coactivator 2; Q15596; HEK293 GAL4-SRC2 luciferase reporter, luminescence; inhibition, % at 9 µM; hit rate 0.17% among 370,000; AID 651957;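 active = inhibition above the mean inhibition of all tested compounds plus 3 SD, set per campaign, cut at about 52% in these data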;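 also: 0% = DMSO treated cells and 100% = cells given Gossypol at 36 µM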
NR5A2 inv ag: suppresses constitutive activity of human LRH-1; O00482; HEK293T StAR-luciferase reporter, LRH-1 transfected, 24 h; inhibition, % at 3.6 µM; hit rate 0.13% among 360,000; AID 602396;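 active = inhibition above the mean inhibition of all tested compounds plus 3 SD, cut at about 73% in these data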;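 also: 0% = DMSO wells and 100% = reporter-only cells lacking LRH-1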
COUP-TFII inh: NR2F2 (human) inhibition, primary screen | inhibition, % at 8.6 µM | hit rate 0.7% among 370,000 | HEK293T NGFI-A luciferase reporter, luminescence | P24468 | AID 686940;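 active = inhibition above a per-plate cutoff, mean inhibition of test wells between control levels plus 3 SD, cut at about 38% in these data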;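 also: cells cotransfected with COUP-TFII expression vector driving the NGFI-A reporter; 0% = median of COUP-TF2 test wells and 100% = reporter-only cells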
NCOA3 inh: human NCOA3 inhibition | Q9Y6Q9 | HEK293 GAL4-SRC3 luciferase reporter, luminescence | AID 588352 | inhibition, % at 3.6 µM | hit rate 0.17% among 360,000;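 active = inhibition above a per-campaign cutoff, the mean of all compounds plus 3 SD, cut at about 60% in these data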;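 also: 0% = DMSO-treated cells and 100% = gossypol-treated cells at 36 µM; higher means less SRC3-driven luciferase light from the GAL4 reporter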
Gli-Sufu confirm: Gli-SUFU antagonism confirmation, single concentration | shares compounds with Gli-Sufu block | Sufu-KO-LIGHT cells, Gli luciferase reporter, luminescence | inhibition, % at 5 µM | hit rate 40% among 2,500 | AID 602428;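 active = mean inhibition at 5 µM reaching about 45%, limit read from the data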;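 also: plate controls were DMSO-treated cells for no effect and wells lacking cells for full effect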
SufuKO cytotox: cytotoxicity counter-screen for Gli-SUFU antagonists. shares compounds with Gli-Sufu block. Sufu-KO-LIGHT cells cytotoxicity, ATP luminescence. cytotoxicity, % at 5 µM. hit rate 32% among 2,500. AID 651994;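 active = mean cytotoxicity at 5 µM above about 25%, limit read from the data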;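 also: cells exposed to compound overnight for roughly 16 to 18 hours; plate controls were DMSO wells with cells for no effect and medium without cells for full effect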
Wnt3a counter: Wnt3a reporter inhibition counter-screen. shares compounds with Gli-Sufu block. Wnt-LIGHT cells, Wnt3a-driven luciferase reporter, luminescence. inhibition, % at 6.25 µM. hit rate 20% among 2,500. AID 651995;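 active = mean inhibition above about 25%, limit read from the data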
An asterisk follows results filed as active; nt = not tested or not shown.

SMILES	SRC1 inh	Gli-Sufu block	NCOA2 inhibitor	NR5A2 inv ag	COUP-TFII inh	NCOA3 inh	Gli-Sufu confirm	SufuKO cytotox	Wnt3a counter
COc1ccc(S(=O)(=O)N2CCCCCC2)cc1C(=O)N1CCCCC1	-70	9	-11	-23	-11	-29	nt	nt	nt
Cc1ccc2nc(SCC(=O)NCc3ccccc3)nc(=O)n2c1	-19	97*	5	-7	13	8	21	33*	-17
Cc1ccc(C23CC4CC(CC(C(=O)N5CCN(C)CC5)(C4)C2)C3)cc1	-28	2	-6	-11	12	10	nt	nt	nt
O=C(Cn1nc(C(=O)O)c2ccccc2c1=O)Nc1ccccc1C(F)(F)F	-2	79*	10	11	5	-5	12	7	-20
O=[N+]([O-])c1ncccc1OCCOc1ccc(Cl)cc1Cl	nt	nt	nt	nt	1	nt	nt	nt	nt
C=CCOC(=O)c1[nH]c2c(c1C)C(=O)CC(c1cc(OC)c(OC)c(OC)c1)C2 (stereo unspecified)	19	51	nt	39	nt	26	61*	16	25
CCn1c(=NC(=O)c2ccc(S(=O)(=O)N3CCOCC3)cc2)sc2cccc(OC)c21	-11	52	-10	-7	17	-15	35	21	-2
Cc1cc(C)c2nc(NNC(=O)c3ccc(S(=O)(=O)N4CCCC(C)C4)cc3)sc2c1 (stereo unspecified)	17	58*	25	-25	8	2	17	9	-8
Cc1ccc(S(=O)(=O)c2nc(S(=O)(=O)c3ccc(C)cc3)c(N3CCN(CCO)CC3)s2)cc1	-1	55*	7	9	11	2	23	20	62*
N#Cc1c(-c2cccc(Br)c2)cc(-c2cccnc2)nc1N	4	53	3	18	-32	5	20	0	-21
CN(C)c1cccc(/C=C2\CC3(OC(=O)c4cccc(F)c4)CCCN2C3)c1 (stereo unspecified)	nt	nt	-5	nt	-5	nt	nt	nt	nt
CCCCn1c(=O)[nH]c(=O)c2c1nc(-c1ccc(-c3ccccc3)cc1)n2C	-14	53	-8	0	-20	0	33	12	-11
CCCCc1ccc(S(=O)(=O)NCCc2ccncc2)cc1	-1	15	28	-3	19	6	nt	nt	nt
NC1=[N+](Cc2ccccc2)C(Cc2ccccc2)C2C(=C3CCCCC3n3c(=O)n(-c4ccccc4)c(=O)n32)N1 (stereo unspecified)	nt	nt	12	nt	3	nt	nt	nt	nt
Cc1cccc(-c2cccc3c4c([nH]c23)[C@@H]2C[C@H]3[C@@H](C(=O)N2CC4)[C@H](C)ON3C)c1	nt	nt	-20	nt	-13	nt	nt	nt	nt
Cc1cc2cc(CN(CC3CCCO3)C(=S)Nc3ccccc3)c(=O)[nH]c2cc1C (stereo unspecified)	0	63*	17	12	8	13	80*	50*	-1
COc1ccc2c(c1)CNC2CS(=O)(=O)NC1CCCC1 (stereo unspecified)	nt	nt	1	nt	4	nt	nt	nt	nt
COCCCNC(=S)N1CCN(S(=O)(=O)c2ccc(OC)cc2)CC1	0	69*	-10	-3	10	9	11	16	-6
COc1cc(C(=O)N/N=C(\c2ccccc2)c2ccccn2)cc(OC)c1OC	40	92*	25	36	17	58	84*	38*	57*
Cc1ccc(-n2c(Cc3cccs3)nnc2SCC(=O)Nc2ccccc2-c2ccccc2)cc1	nt	nt	-23	nt	-22	nt	nt	nt	nt
O=C(OC12CCCN(C1)/C(=C/c1cccnc1)C2)c1ccco1 (stereo unspecified)	nt	nt	24	nt	-8	nt	nt	nt	nt
COc1ccc(S[C@]2(C(=O)N3CCCC3)CC(=O)N(C(=O)CCc3ccccc3)[C@@H]2c2ccc(OC)cc2)cc1	nt	nt	12	nt	6	nt	nt	nt	nt
CCN(CC)S(=O)(=O)c1cccc(NC(=O)CC2CCCC2)c1	-6	57*	-1	9	0	3	22	10	-8
O=C(NC1CCCCN(Cc2cccc(F)c2)C1=O)c1ccc2ccccc2c1 (stereo unspecified)	nt	nt	-26	nt	-19	nt	nt	nt	nt
Cc1cnc(NC(=O)Nc2ccc(Cl)cc2)s1	-60	76*	-57	-56	-34	-87	49*	11	-125
SMILES	SRC1 inh	Gli-Sufu block	NCOA2 inhibitor	NR5A2 inv ag	COUP-TFII inh	NCOA3 inh	Gli-Sufu confirm	SufuKO cytotox	Wnt3a counter
COc1ccc(C(CNC(=O)C(=O)Nc2ccc3c(c2)OCO3)N2CCN(C)CC2)cc1 (stereo unspecified)	-27	24	5	-7	0	10	nt	nt	nt
CCOc1cc(/C=C2\CCCC(C(=O)C(F)(F)F)=C2O)ccc1O	-24	59*	17	-8	32	13	7	1	-58
Cc1cccc(C)c1NC(=O)CSc1nnnn1C	0	57*	12	-8	-11	10	17	7	-12
COc1ccc(NC(=O)CSc2nc(C)cc(=O)[nH]2)cc1OC	nt	nt	-2	nt	7	nt	nt	nt	nt
COc1cc(CC2COC(=O)C2Cc2ccc(O)c(OC)c2)ccc1O (stereo unspecified)	nt	nt	13	nt	36	nt	nt	nt	nt
Nc1nc(N2CCN(Cc3ccccc3)CC2)n[nH]1	-1	24	0	4	12	-3	nt	nt	nt
O=C(OC12CCCN(C1)/C(=C/c1ccccc1)C2)c1ccc(Cl)cc1 (stereo unspecified)	nt	nt	-20	nt	-26	nt	nt	nt	nt
CCOc1ccccc1CNc1nnnn1C	7	nt	-7	1	-10	-1	nt	nt	nt
CCC(=O)N[C@H]1C[C@@H]2O[C@@H](CO)CC[C@@H]2O[C@@H]1CCc1ccc(-c2cccc(OC)c2)cc1	nt	nt	7	nt	-13	nt	nt	nt	nt
NC(=NC(=O)/C=C/c1ccccc1Br)N(CC#Cc1ccccc1)CC#Cc1ccccc1	nt	nt	nt	nt	18	nt	nt	nt	nt
COCC(=O)N(Cc1ccccc1)c1ccccc1C(=O)Nc1cc(OC)ccc1OC	nt	nt	15	nt	-4	nt	nt	nt	nt
O=[N+]([O-])c1cc(/C=N/N/C(=N/c2ccccn2)c2ccccn2)ccc1O	-60	79*	-62	-77	-20	-29	24	27*	-37
Cc1ccsc1CNc1ncnc2ccc(-c3c(C)noc3C)cc12	-13	53	-21	43	-80	28	62*	25*	-3
COC(=O)[C@]12C[C@H](CC(=O)NCCC(C)C)C(=O)N(CCc3ccc(OC)c(OC)c3)C1=C[C@H](COCc1ccccc1)O[C@@H]2C	nt	nt	-34	nt	4	nt	nt	nt	nt
